Rows were chosen to be rich in hits. Some 4.6% of all compounds tested hit in one or more screens of this group.
D1 agonist = agonists of human D1 dopamine receptor; HEK293 T-REx D1 cells, calcium flux, agonist mode; activation, % at 2 µM; actives 1% (n = 360,000); AID 504660
Target sequence (P21728 whole entry, looked up): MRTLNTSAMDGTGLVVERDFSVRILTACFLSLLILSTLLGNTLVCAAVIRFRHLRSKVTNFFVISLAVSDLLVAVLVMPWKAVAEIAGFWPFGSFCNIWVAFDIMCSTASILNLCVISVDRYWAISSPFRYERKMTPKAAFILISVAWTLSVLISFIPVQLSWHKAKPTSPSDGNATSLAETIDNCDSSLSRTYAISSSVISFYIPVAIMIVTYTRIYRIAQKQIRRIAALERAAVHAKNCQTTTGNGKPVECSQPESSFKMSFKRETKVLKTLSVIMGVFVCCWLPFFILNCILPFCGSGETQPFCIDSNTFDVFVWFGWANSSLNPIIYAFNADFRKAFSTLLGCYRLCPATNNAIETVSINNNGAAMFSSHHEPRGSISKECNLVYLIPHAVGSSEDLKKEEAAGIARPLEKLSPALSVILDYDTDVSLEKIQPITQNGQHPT
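Agonism was scored from calcium flux recorded over 180 s (1 read/s) after pintool compound addition, following a 10-cycle baseline. Cells were inducible force-coupled HEK293 TREx D1, plated overnight at 30 C and loaded with no-wash calcium dye.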
D1 antag = human D1 dopamine receptor antagonism | P21728 | HEK293 TREx D1 cells, calcium flux, dopamine EC80; active compounds read low | activity change, negative = inhibition, % at 10 µM | actives 3.2% (n = 360,000) | AID 504652; in the data active = activity change below about -30%
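Tetracycline-induced HEK293 T-REx cells with force-coupled D1 receptor were loaded with a no-wash calcium dye. Compound was added after a 10 s baseline and read kinetically for 180 s; EC80 dopamine was then added and calcium flux followed another 180 s.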
TRHR ag = activates the human TRH receptor; P34981; activation, % at 2 µM; actives 0.18% (n = 360,000); TRHR cells, calcium flux fluo-8, FDSS agonist mode; AID 493084
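Steps: seed TRHR cells overnight; add fluo-8 no-wash Ca dye, RT 30 min–1.5 h; record 10 s baseline; pin-transfer compounds; monitor fluorescence 1 cycle/s for the agonist window. Calcium increases flag candidate agonists.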
D1 potentiator = human D1 dopamine receptor positive modulation; actives 0.036% (n = 360,000); potentiation, % at 10 µM; HEK293 TREx D1 cells, calcium flux, dopamine EC20 potentiation; P21728; in the data active = potentiation above about 30%
TRHR enhancer = allosterically enhances the human TRH receptor | P34981 | TRHR cells, fluo-8 calcium fluorescence, EC20 TRH enhancement | enhancement, % at 2 µM | actives 0.66% (n = 360,000); in the data active = enhancement above about 30%
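Enhancer read-out: after compound pinning and an initial kinetic agonist-mode read, an EC20 of TRH (10 nM final) was injected and fluo-8 calcium signal (Ex 480/Em 530) followed at 1 s/cycle for 100 cycles in TRHR-expressing cells.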
Hits are given with their value; n = inactive; x = no result given. Rule as the data show it, unless noted: active = activation above about 30%; inactive = the rest.

SMILES | D1 agonist | D1 antag | TRHR ag | D1 potentiator | TRHR enhancer
CCc1ccccc1N(CC)C(=O)C(=O)Nc1ccc2nc3n(c(=O)c2c1)CCCCC3 | n | n | n | n | n
O=C(Nc1ccc2oc(-c3cccnc3)nc2c1)c1ccc(-c2cccc(OC(F)(F)F)c2)o1 | n | n | n | n | n
CCCCOC(=O)CSc1nc2c(cc1C#N)C(=O)CC(C)(C)C2 | n | -38.6 | n | n | n
CC(=O)c1ccc(N=C2NC(=O)C(CO)(CO)S2)cc1 | n | n | n | n | n
CN(c1ccc(OCC(=O)OCC(=O)Nc2ccc(F)cc2)cc1)S(=O)(=O)c1ccc(Cl)cc1 | n | -55.6 | n | n | n
CCOC(=O)c1[nH]c(C)c(C(=O)OC)c1C | n | n | n | n | n
CCCC(=O)Nc1ccc(C(=O)/C=C/c2ccc(SC)cc2)cc1 | n | -48 | n | n | n
CCCCCCCCCCCC(=O)NC(C(=O)O)C(O)c1ccccc1 (stereo unspecified) | 374 | n | n | n | n
Cc1ccc(S(=O)(=O)N2CCOCC2)cc1C(=O)OCCOc1cccc(Cl)c1 | 31 | n | n | n | n
CCOc1ccc(NC(=O)COc2nsnc2N2CCCCC2)cc1 | n | n | n | n | n
CCN(CC)CCNC(=O)c1ccc(NC(=O)c2ccc(S(=O)(=O)N3CCCCCC3)cc2)cc1 | n | -57 | n | n | n
O=c1[nH]c(-c2ccccn2)nc2sc(-c3ccccc3)cc12 | n | -30.7 | n | n | n
COc1ccc(C2C(C(=O)Nc3cccnc3)=C(C)Nc3nc(-c4ccccc4)nn32)cc1OC (stereo unspecified) | n | n | n | n | n
Cc1[nH]c2ccccc2c1C1(O)C(=O)N(Cc2ccccc2)c2ccc(Cl)cc21 (stereo unspecified) | n | n | n | n | n
N=C1/C(=C\c2ccc(-c3cccc(Cl)c3)o2)C(=O)N=C2SC=C(c3ccccc3)N12 | n | n | n | n | n
O=C(NC(=S)Nc1ccc(F)c([N+](=O)[O-])c1)c1ccccc1F | n | n | n | n | n
S=C(NC1CCCCC1)N1CCN(c2ncccn2)CC1 | n | n | n | n | n
COc1ccc(CNc2oc(/C=C/c3cc(OC)c(OC)c(OC)c3)nc2C#N)cc1 | 40 | n | n | n | n
CCOC(=O)c1sc(=S)n(Cc2ccccc2)c1C | n | -31 | n | n | n
Cc1cn2c(=O)cc(COC(=O)COc3ccc(C)c(C)c3)nc2s1 | n | -38 | n | n | n
CC(=O)Nc1cccc(-c2nc3ccccc3o2)c1 | n | n | n | n | n
O=C(Nc1cccc2ccccc12)N1CCCN(c2c(Cl)cncc2Cl)CC1 | n | n | n | n | n
Cc1cccc(C)c1OC(=O)CSc1nnc(-c2cccs2)o1 | n | n | n | n | n
CN1/C(=C/C=C(C#N)C#N)C(C)(C)c2ccccc21 | 116.1 | n | n | n | n
O=C(N/N=C/c1ccc(-c2ccc([N+](=O)[O-])cc2)o1)c1cccnc1 | n | -42 | n | n | n
SMILES | D1 agonist | D1 antag | TRHR ag | D1 potentiator | TRHR enhancer
CCN1CCN(CCNC(=O)C2CCCN(Cc3nc(-c4cccc(Cl)c4)oc3C)C2)CC1 (stereo unspecified) | n | -39 | n | n | n
CC(=O)N1CCc2cc(S(=O)(=O)NC(Cc3ccccc3)C(=O)Nc3cccc(C)c3)ccc21 (stereo unspecified) | n | -38 | n | n | n
COc1ccc(C2c3c(n(C)c4ccccc34)C(=O)N2CC(=O)Nc2c(C)cc(C)cc2C)cc1 (stereo unspecified) | n | n | n | n | n
NS(=O)(=O)c1ccc(CCNCc2cc(Cl)ccc2OCc2ccccc2)cc1 | 57 | n | n | n | n
O=c1ccn(-c2cccc(C(F)(F)F)c2)nc1-c1ccn(-c2ccccc2)n1 | n | -38 | n | n | n
CCn1ccc2c(OCC(=O)Nc3ccc(C)c(Cl)c3)cccc2c1=O | n | x | n | n | n
Cc1ccc(C(=O)NCCSc2c(C)[nH]c3ccccc23)cc1[N+](=O)[O-] | n | -70 | n | n | n
Cc1cc(C)cc(NC(=O)N2CCCN(c3c(Cl)cncc3Cl)CC2)c1 | n | -33 | n | n | n
Cc1cc(O)cc2c1C(=O)/C(=C/c1ccco1)O2 | 42 | n | n | n | n
Cn1nnnc1SCCNCc1ccccc1OCc1ccc(Cl)cc1 | n | n | n | n | n
CCC(C)c1ccccc1OCCn1ccnc1 (stereo unspecified) | n | -34.4 | n | n | n
Cc1cccc(CNC(=O)CCCN2C(=O)c3cccnc3Oc3ccccc32)c1 | n | n | n | n | n
Cc1nnc2ccc(N3CCN(C(=O)c4ccccc4)CC3)nn12 | n | -62 | n | n | n
Cc1c(C(=O)NCC2COc3ccccc3O2)oc2ccc(S(=O)(=O)N3CCOCC3)cc12 (stereo unspecified) | n | n | n | n | n
COc1ccc(NC(=O)CO/N=C2\CCCc3nonc32)cc1 | n | n | n | n | n
CC1CN(C(=O)N2CCC(C(=O)NCc3ccccc3F)CC2)c2cc(Cl)ccc2O1 (stereo unspecified) | n | n | n | n | n
O=C(Nc1ccccc1)Nc1ccc(Cl)c([N+](=O)[O-])c1 | 31.9 | -46.2 | n | n | n
CCC1=NN2C(=N)/C(=C/c3cc(C)n(Cc4ccccc4)c3C)C(=O)N=C2S1 | 66 | -51 | n | n | n
COc1cc(NC(=O)COc2c(C)cc(C)cc2[N+](=O)[O-])c(OC)cc1Cl | n | n | n | n | n
Cc1ccccc1Nc1c(-c2ccccn2)nc2ccccn12 | n | n | n | n | n
Cc1cccc(C)c1Nc1c(-c2ccccn2)nc2c(C)cccn12 | n | -48 | n | n | n
NC(=O)c1oc2ccccc2c1NC(=O)C1CCCCC1 | n | n | n | n | 38
COc1ccc(NC(=O)C2CCN(S(=O)(=O)c3ccc4c(c3)CCCC(=O)N4)CC2)c(OC)c1 | n | n | n | n | n
O=c1c2cc3c(cc2n(Cc2cccc(Cl)c2)c(=O)n1Cc1nc(-c2ccccc2)no1)OCO3 | n | -52 | n | n | n
O=C(NC(=S)Nc1ccccn1)c1ccc(-c2ccccc2)cc1 | n | -32.2 | n | n | n
CC1=C(C(=O)N2CCCCC2)C(c2cccc(Cl)c2)n2c(nc3ccccc32)N1 (stereo unspecified) | n | n | n | n | n
CCCCOc1ccc(CNC(=O)CCCN2C(=O)CSc3c2c(C)nn3-c2ccccc2)cc1 | n | n | n | n | n
